Screens from PubChem BioAssay.
Sampled rows, rich in hits. Any-hit rate of the full collection: about 6.8%.
NADH enzymes: inhibition of NAD/NADH coupling enzymes, library profiling. coupled PK/LDH NADH assays, four targets. IC50, µM (series often up to 10 µM), without a hit: at the highest dose inhibition. hit rate 0.02% among 65,000;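 active means single-dose screening hits from any of four coupled enzyme assays that gave an IC50 when retested across doses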;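 further: the DPM-DC format reads NADH fluorescence rather than 340 nm absorbance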
Abs 340nm: compound absorbs light at 340 nm; compound absorbance at 340 nm, fold over control; fold change at 10 µM; 65,000 tested, under 10 active; AID 708;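 active means at 10 µM dose, initial 340 nm absorbance at least 2 fold that of control wells; inactive means change under 2 fold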;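 further: initial absorbance extrapolated from kinetic A340 decline of NADH oxidation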
Spn DPM-DC inh: blocks S. pneumoniae diphosphomevalonate decarboxylase. hit rate 0.49% among 65,000. calls only at 10 µM. purified DPM-DC, PK/LDH coupled NADH fluorescence;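 active means the 320 compounds with the highest percent inhibition in the single-dose primary screen, excluding strongly autofluorescent ones, cut at about 32% in these data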;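 further: kinetic rate of NADH fluorescence loss reporting ADP formed by the decarboxylase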
Spn MK inh: S. pneumoniae mevalonate kinase inhibition; purified MK, PK/LDH-coupled NADH absorbance 340 nm; hit rate 0.48% among 65,000; inhibition, % at 10 µM;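 active means ranked among the strongest by inhibition in the single 10 µM screen, a fixed top-ranked set picked for dose follow-up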
PMK inhibit: inhibitors of Streptococcus pneumoniae phosphomevalonate kinase; purified PMK, PK/LDH-coupled NADH absorbance 340 nm; inhibition, % at 10 µM; hit rate 0.49% among 65,000; AID 539;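 active means top-ranked compounds by inhibition in the single 10 µM screen, taking a fixed number of the strongest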;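 further: 0% = full reaction with DMSO carrier and 100% = background rate without enzyme reaction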
Fluor 339 460: intrinsic fluorescence of library compounds, ex339/em460 – biochemical, MLSMR library, data from DPM-DC assay, artefact control, profiling panel. compound autofluorescence, ex339/em460 nm, NADH buffer; stronger effect = higher value; 1 = no-compound wells, NADH background. fluorescence fold increase at 10 µM. hit rate 5.5% among 65,000. AID 709;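 active means at 10 µM, mean starting fluorescence two-fold or more over control wells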;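 further: signal is the first read of a kinetic run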
* hit, by the source's call; i = inactive; nt = not tested or not shown; + = active, no number.

SMILES	NADH enzymes	Abs 340nm	Spn DPM-DC inh	Spn MK inh	PMK inhibit	Fluor 339 460
C=CCNc1oc(-c2cccc3ccccc23)nc1C#N	4%	1	nt	7	4	2.9*
Cc1cccc(NC(=O)c2cc(NC(=O)c3ccco3)ccc2Cl)n1	2%	0.98	i	5	7	1
CC(=O)C1=C(O)C(=O)N(Cc2ccco2)C1c1ccc(F)cc1 (centres undefined)	5%	1	i	11	3	1
O=c1nc(-c2ccccc2)c2cc(Cl)ccc2[nH]1	12%	1.1	i	13	8	3.1*
COc1cc2nc(-c3cccs3)oc(=O)c2cc1OC	10%	1.3	i	11	3	1.2
CCC(C)c1ccc2oc(-c3ccc(NC(=O)c4ncn[nH]4)cc3)nc2c1 (centres undefined)	6%	1.2	nt	11	0	3.6*
O=C(Cn1c(=O)oc2ccccc21)N1CCN(c2ccc(N3CCOCC3)nn2)CC1	12%	1.1	nt	7	16	2.1*
COc1cc2c(cc1OC)CN(Cc1ccc(OC)c(C)c1OC)CC2	15%	1.1	i	46*	0	1.1
COCCn1nnnc1C(c1ccccc1OC)N1CCc2ccccc2C1 (centres undefined)	4%	0.98	i	7	18	1
Cc1ccc2[nH]c3c(c2c1)CCc1cn[nH]c1-3	6%	0.99	i	3	12	1.8
Cc1cc(NC(=O)c2ccccc2NS(=O)(=O)c2c(C)c(C)cc(C)c2C)no1	7%	1	nt	11	2	2.3*
CC(C)=CC(=O)Nc1ccc(Br)cc1	5%	0.97	i	14	+	1.1
COc1ccc2oc(=O)c(-c3nc(C)cs3)cc2c1	7%	1	nt	13	0	2.2*
COC(=O)c1cc(OC)c(OC)cc1NC(=O)c1ccoc1C	4%	1.1	nt	3	5	3.3*
O=c1cc(-c2ccco2)nc(-c2cccs2)o1	3%	1.1	i	2	6	1.1
Cc1ccc2nc(-c3ccc(NC(=O)c4ccco4)cc3)[nH]c2c1	3%	1.1	i	0	3	1.1
Cc1cccc2cc3c(N)c(C(=O)N4CCOCC4)sc3nc12	8%	1.1	i	15	9	1.1
O=C(OCc1c(Cl)nc2sccn12)c1cc2c(s1)CCCC2	6%	1	i	4	13	1.1
Cn1c(=O)c2[nH]c(Nc3ccccc3)nc2n(C)c1=O	1%	1.1	i	2	0	1.1
CC(C)C(c1nnnn1C1CCCC1)N1CCN(C(=O)c2ccco2)CC1 (centres undefined)	3%	1	i	6	10	1.1
Cc1cccn2c(=O)c3cc(C(=O)N4c5ccccc5CC4C)n(C)c3nc12 (centres undefined)	7%	1	i	4	13	1.9
CC1=CC(C)(C)Nc2cc(C)c(C)cc21	7%	1	i	10	8	2.7*
CCCCC(=O)Nc1cccc(-c2nc3ncccc3o2)c1	17%	1	i	11	14	2.3*
CCN(C(=O)CN1CCN(c2ccc(OC)cc2)CC1)c1c(N)n(Cc2ccccc2)c(=O)[nH]c1=O	4%	1	i	6	4	1.1
COc1ccc(C(c2nnnn2CC2CCCO2)N2CCN(c3ccccc3)CC2)cc1 (centres undefined)	79%	1.1	+	66*	77*	1.3
SMILES	NADH enzymes	Abs 340nm	Spn DPM-DC inh	Spn MK inh	PMK inhibit	Fluor 339 460
CCOc1ccc(CN2CCN(c3cc(C)nc4c5c(C)cc(C)nc5nn34)CC2)cc1	2%	1	nt	6	4	3.1*
CC1=C(C(=O)N2CCOCC2)C(c2ccccc2F)C2=C(CCCC2=O)N1 (centres undefined)	4%	1.1	nt	6	7	2.9*
CCOc1ccc2nc(NC(=O)C3CCCN(S(=O)(=O)c4cccs4)C3)sc2c1 (centres undefined)	1%	1	i	0	3	1.2
O=C(O)c1ccc(COc2ccc3c4c(c(=O)oc3c2)CCC4)o1	12%	1.1	nt	11	13	3.5*
Cc1ccc(Cn2ccc(NC(=O)c3cc(CC(C)C)on3)n2)cc1	7%	1.1	i	4	0	1.3
CC(=O)c1ccc(OCC(O)CN(C)Cc2cccs2)cc1 (centres undefined)	14%	1	i	27	10	1.1
Cc1ccc(C)c(S(=O)(=O)Nc2ccccc2C(=O)Nc2cc(C)on2)c1	3%	1.1	nt	6	0	2.2*
O=c1cc(NCCO)c2ccccc2o1	2%	1.1	i	6	0	1.1
O=S(=O)(NC1CC2CCC1C2)c1ccc(Br)s1 (centres undefined)	10%	1	i	10	10	1.1
Cc1cc(C)n2ncc(C(=O)NCc3cccnc3)c2n1	7%	1	i	9	8	3.6*
COc1ccc(N2C(=O)CSC23CCCCC3)cc1	6%	1	i	10	4	1.1
CCCCn1cnc2c(c1=O)c1nc3ccccc3nc1n2Cc1ccc2c(c1)OCO2	1%	1	nt	2	0	2.3*
N#Cc1nc(-c2ccc(OCc3ccccc3)cc2)oc1NCCN1CCOCC1	4%	1.1	nt	7	0	3.9*
OCCNc1ncnc2c1c(-c1ccccc1)c(-c1ccccc1)n2Cc1ccco1	6%	0.99	+	0	5	1.4
O=C(CCCc1c[nH]c2ccccc12)N1CCN(c2ccc(N3CCOCC3)nn2)CC1	3%	1	nt	5	1	2.1*
CC(C)C(=O)Nc1cc(=O)[nH]c2ncnn12	3%	0.99	i	4	5	1.1
CC(C)Cc1nnc(NC(=O)c2ccncc2)s1	9%	1.1	i	0	14	1
O=C(OC(C(=O)NCc1ccc2c(c1)OCO2)c1ccc(Cl)cc1)c1ccco1 (centres undefined)	3%	0.98	i	0	8	1.1
CC(=O)Nc1ccc(C2NC(=O)c3ccccc3O2)cc1 (centres undefined)	2%	1.1	i	2	5	1.2
CN(C)S(=O)(=O)c1ccc(N2CCOCC2)nc1	8%	1	i	6	8	1.1
Cc1nc2c(c(=O)n1CC1CCCO1)c1nc3ccccc3nc1n2CCC(C)C (centres undefined)	2%	1.1	nt	0	3	2.3*
COc1cccc(Oc2c(C)oc3c(CN4CCOCC4)c(O)ccc3c2=O)c1	11%	1.1	nt	8	13	3.8*
c1ccc2[nH]c(-c3ccnc4ccccc34)nc2c1	11%	1.1	nt	8	13	2.1*
Cc1nc2oc3c(NCc4ccccn4)ncnc3c2c2c1COC(C)(C)C2	5%	1	+	0	3	1.9
CCN(CC)CCCN(Cc1cc2cc(OC)ccc2[nH]c1=O)C(=O)Nc1ccc(F)cc1	9%	1.1	i	1	9	2*
